# According to PubChem BioAssay AID588354 (The Scripps Research Institute Molecular Screening Center, 2011):
# In all, about 360,000 compounds went through this assay and about 430 (0.12%) were called active.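 How the source made its calls: active means inhibition above the campaign mean plus 3 SD, with each screening campaign given its own cutoff (cut at about 60% in these data); inactive means the rest.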 Many of the other results were omitted from the sample, so actives are more common in it than they were.
# Target: Nuclear receptor coactivator 1 (Homo sapiens) (UniProt Q15788)
# Assay: NCOA1 GAL4-fusion reporter inhibition – cell-based, luminescence, primary screen (AID 588354);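 further: 0% = DMSO treated cells and 100% = gossypol at 36 µM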
# Conditions: HEK293 GAL4-SRC1 luciferase reporter, at 3.6 µM, active compounds read high
# Sequence of Nuclear receptor coactivator 1 (Homo sapiens) (Q15788 whole entry, looked up, the tested form may be a part): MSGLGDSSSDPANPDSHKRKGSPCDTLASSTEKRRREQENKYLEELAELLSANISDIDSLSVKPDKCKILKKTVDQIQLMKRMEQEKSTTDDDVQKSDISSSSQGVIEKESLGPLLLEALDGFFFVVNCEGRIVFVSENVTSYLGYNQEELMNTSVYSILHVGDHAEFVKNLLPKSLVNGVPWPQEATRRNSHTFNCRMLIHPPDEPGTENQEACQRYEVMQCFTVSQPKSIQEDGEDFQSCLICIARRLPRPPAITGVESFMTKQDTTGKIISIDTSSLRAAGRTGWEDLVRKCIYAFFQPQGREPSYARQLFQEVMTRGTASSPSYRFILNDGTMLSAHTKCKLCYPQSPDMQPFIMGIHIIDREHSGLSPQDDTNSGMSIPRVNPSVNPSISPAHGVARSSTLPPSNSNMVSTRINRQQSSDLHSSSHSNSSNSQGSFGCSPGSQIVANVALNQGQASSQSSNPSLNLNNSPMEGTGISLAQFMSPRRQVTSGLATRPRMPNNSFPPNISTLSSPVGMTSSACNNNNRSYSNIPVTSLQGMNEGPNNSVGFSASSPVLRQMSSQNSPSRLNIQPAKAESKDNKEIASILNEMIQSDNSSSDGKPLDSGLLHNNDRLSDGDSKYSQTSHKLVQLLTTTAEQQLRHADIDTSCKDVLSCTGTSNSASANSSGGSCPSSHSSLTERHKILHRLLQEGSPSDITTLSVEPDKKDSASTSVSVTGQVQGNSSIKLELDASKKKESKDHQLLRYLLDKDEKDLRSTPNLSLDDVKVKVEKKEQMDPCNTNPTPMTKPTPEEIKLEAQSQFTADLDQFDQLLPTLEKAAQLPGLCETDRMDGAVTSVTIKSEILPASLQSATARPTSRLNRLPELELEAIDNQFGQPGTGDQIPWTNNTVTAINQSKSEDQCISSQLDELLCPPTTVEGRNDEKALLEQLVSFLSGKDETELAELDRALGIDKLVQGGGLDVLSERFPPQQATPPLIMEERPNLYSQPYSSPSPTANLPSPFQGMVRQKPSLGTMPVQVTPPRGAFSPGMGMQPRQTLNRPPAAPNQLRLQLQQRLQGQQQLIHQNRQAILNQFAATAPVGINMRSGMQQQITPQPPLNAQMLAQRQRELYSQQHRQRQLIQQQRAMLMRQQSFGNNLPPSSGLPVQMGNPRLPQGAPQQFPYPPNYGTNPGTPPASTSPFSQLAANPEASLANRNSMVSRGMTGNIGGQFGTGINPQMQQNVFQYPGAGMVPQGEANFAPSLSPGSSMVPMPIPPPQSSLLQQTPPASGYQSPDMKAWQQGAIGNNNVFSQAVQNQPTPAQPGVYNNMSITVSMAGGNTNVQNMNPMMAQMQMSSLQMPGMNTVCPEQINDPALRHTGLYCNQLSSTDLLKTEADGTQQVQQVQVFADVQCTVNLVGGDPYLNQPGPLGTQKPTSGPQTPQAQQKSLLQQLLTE
row,SMILES,inhibition
1,CC1CCC(N(C)C2CCN(C)CC2)CC1 (stereo not given),9.39% (inactive)
2,CCOC(=O)CC(SP1(=S)OCC2(CCCCO2)C(C2CCCCO2)O1)C(=O)OCC (stereo not given),-3.46% (inactive)
3,O=C(COc1ccc2ccccc2c1)N1CCN(Cc2ccncc2)CC1,-6.36% (inactive)
4,Cn1cc(C(=O)OCC(=O)N2CCCC2)c2ccccc21,-5.08% (inactive)
5,CCC(C)(O)C(=O)OC1C(=O)OC2CC3C(C)=CC(=O)C(O)C3(C)C3C4(O)OCC23C1C(C)C4O (stereo not given),95.5% (active)
6,Cc1ccccc1NC(=O)COC(=O)c1cc(C)n(C2CC2)c1C,-22.1% (inactive)
7,N[C@@H](Cc1c[nH]c2ccccc12)c1nnc(SCc2c(F)cccc2Cl)o1,-58.9% (inactive)
8,COC1C(O)C(C)OC(OC2CCC3(C=O)C(CCC4C3CCC3(C)C(C5=CC(=O)OC5)CCC43O)C2)C1O (stereo not given),90.4% (active)
9,Cc1cccc(-n2c(C)nc3cc(C(=O)N4CCC5(CC4)OCCO5)ccc32)c1,7.63% (inactive)
10,CNC(=O)N(C)c1nnc(C(C)(C)C)s1,-3.52% (inactive)
11,COC(=O)C1=C(c2ccc(Cl)c(C(F)(F)F)c2)C[C@@H]2CC[C@H]1N2C(=O)NC(C)C,1.75% (inactive)
12,CC(=O)OC1C2(CC3N4C(=O)C5(CO)SSC4(CC31O)C(=O)N5C)OC(C)C(C)(C)C2=O (stereo not given),23.6% (inactive)
13,CCOc1ccc(-c2cc(C)[n+](CCN(CC)CC)c(-c3ccc(OCC)cc3)c2)cc1,62% (active)
14,CCC1(C)CC(CCNCc2ccc(N(C)C)cc2)(c2ccc(F)cc2)CCO1 (stereo not given),-23.1% (inactive)
15,C[C@]12CC[C@H](O)C[C@H]1CC[C@@H]1C2CC[C@]2(C)[C@@H](C3=CC(=O)OC3)[C@@H](O)C[C@]12O (stereo not given in full),53.1% (inactive)
